The results in this text go back to PubChem BioAssay.

Assay [1] is described as follows: Wnt pathway potentiators raising nuclear beta-catenin – imaging, WNT3A-conditioned medium, mouse C2C12, NPC library, primary screen (AID 1117326; in the data active means nuclear beta-catenin stimulation mostly above about 4.2%, no sharp cut-off; inactive means mostly below about 10%). To be noted: stronger effect = higher value.
A short description of assay [2]: stimulators of insulin release from INS-1E, primary screen, cell-based, 5 mM glucose, NPC library (AID 1117329;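 active means compound raises insulin release from rat beta cells at 5 mM glucose, no numeric limit stated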). To be noted: rat INS-1E insulin secretion, at 10 µM, stronger effect = higher value.
Assay [3] in a line: growth inhibition of GSK3B-pretreated HCT116 cells – cell-based, CellTiter-Glo, 0.2 to 20 µM (AID 1117336;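 active means compounds lowering colon cancer cell viability after pretreatment blocking the GSK3B kinase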). To be noted: HCT116 viability after GSK3B inhibitor, at 20 µM, stronger effect = higher value. (In ATP-based viability assays light output follows the ATP content of the culture.)
Assay [4] in a line: inhibition of endothelial tube formation, primary screen, imaging, VEGF stimulated, CD31 staining, tube area, NPC library (AID 1117340;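 active means compound that reduces growth-factor-driven endothelial tube area in a mixed cell culture, no cutoff stated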). Particulars: VEGF-stimulated ADSC/ECFC co-culture, at 10 µM, stronger effect = higher value.
Assay [5] is described as follows: GLP1 release stimulators, primary, NCI-H716, NPC library (AID 1117341;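 active means compound raises GLP1 secretion from the human gut endocrine cells, with no numeric limit stated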). To be noted: NCI-H716 cells, at 10 µM, stronger effect = higher value.
A short description of assay [6]: HCT116 colon cancer cell growth inhibition, primary screen, CellTiter-Glo luminescence, NPC library (AID 1117342;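 active means compounds that lower survival of HCT116 colon cancer cells in the luminescence readout, no numeric limit stated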). Particulars: at 20 µM (top of the series).
Assay [7] can be described thus: reduced SW480 viability measured with CellTiter-Glo, NPC library, primary (AID 1117343;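 active means compounds that lower viability of the colon cancer cells in the luminescence readout, with no numeric limit stated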). Particulars: CellTiter-Glo luminescence; at 20 µM (top of the series).
Assay [8] can be described thus: NPC library primary testing for decreased DLD-1 cell viability via CellTiter-Glo (AID 1117346;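 active means compounds that lower survival of DLD-1 colon cancer cells in the luminescence readout, no cutoff given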). Particulars: DLD-1 viability, CellTiter-Glo luminescence; at 20 µM (top of the series).
For assay [9], the target named is 6-phosphogluconate dehydrogenase, decarboxylating (Homo sapiens) (UniProt P52209). The assay can be described thus: inhibition of human phosphogluconate dehydrogenase – biochemical, recombinant enzyme, NADPH absorbance, primary screen (AID 1159550;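 active means at least 20% inhibition of 6-phosphogluconate dehydrogenase activity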). To be noted: recombinant 6PGD, NADPH absorbance 341 nm; at 10 µM; stronger effect = higher value.
Chain of 6-phosphogluconate dehydrogenase, decarboxylating (Homo sapiens) (P52209 whole entry, looked up): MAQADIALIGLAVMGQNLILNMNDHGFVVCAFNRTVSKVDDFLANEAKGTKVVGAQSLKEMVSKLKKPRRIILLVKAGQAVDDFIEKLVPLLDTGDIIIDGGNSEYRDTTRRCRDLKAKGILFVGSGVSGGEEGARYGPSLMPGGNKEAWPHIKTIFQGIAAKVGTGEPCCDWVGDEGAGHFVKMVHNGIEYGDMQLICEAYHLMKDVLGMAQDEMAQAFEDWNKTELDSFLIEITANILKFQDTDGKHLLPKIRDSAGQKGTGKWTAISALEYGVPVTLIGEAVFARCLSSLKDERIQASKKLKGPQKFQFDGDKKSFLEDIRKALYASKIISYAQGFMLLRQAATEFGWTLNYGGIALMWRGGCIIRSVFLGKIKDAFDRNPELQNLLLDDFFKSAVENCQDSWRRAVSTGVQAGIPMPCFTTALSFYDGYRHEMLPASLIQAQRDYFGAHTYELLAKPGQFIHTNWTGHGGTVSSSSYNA
A short description of assay [10]: modulation of C. elegans fzo-1 (AID 1259413; call rule not given here;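 further: fzo-1 mutant C. elegans worms in liquid wells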). To be noted: C. elegans fzo-1 modulator screen, mean read-out; stronger effect = higher value.
A short description of assay [11]: EMT-state selective cytotoxicity in co-culture – imaging, PC-3E GFP, TEM4-18 mCherry, primary screen (AID 1345086;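 active means compounds killing one labelled cell type while sparing the other, by normalised counts and ratio limits, not self-fluorescent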;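 on all read-outs here: cells exposed to compound for 72 h before imaging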;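 on red/green cell ratio (normalised): normalised mesenchymal count divided by normalised epithelial count so high means epithelial killing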). Particulars: PC-3E GFP / TEM4-18 mCherry co-culture, imaging cell counts, at 1 µM; for red/green cell ratio (normalised): actives lie on both sides, counts scaled to control wells, 1 = unselective.
Assay [12] is described as follows: MELAS cybrid and Rieske KO viability enhancers – cell-based, MELAS cybrids, Rieske KO mouse fibroblasts, CellTiter-Glo, primary screen (AID 1508586;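 active means mean z-score across replicates of 1.96 or higher in either the MELAS or the Rieske mutant cell line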;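 further: z relative to plate mean and SD of compound and empty wells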). To be noted: low glucose.
For assay [13], the target named is NAD(+) hydrolase SARM1 (Homo sapiens) (UniProt Q6SZW1). Put plainly: blocking NAD cleavage by SARM1 SAM-TIR – cell lysate, NAD-Glo luminescence (AID 1508614;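 active means compound whose remaining NAD level is above about 45 nM, limit read from the data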). To be noted: SAM-TIR HEK293T lysate NADase, at 1 µM, stronger effect = higher value.
Chain of NAD(+) hydrolase SARM1 (Homo sapiens) (Q6SZW1 whole entry, looked up, the tested form may be a part): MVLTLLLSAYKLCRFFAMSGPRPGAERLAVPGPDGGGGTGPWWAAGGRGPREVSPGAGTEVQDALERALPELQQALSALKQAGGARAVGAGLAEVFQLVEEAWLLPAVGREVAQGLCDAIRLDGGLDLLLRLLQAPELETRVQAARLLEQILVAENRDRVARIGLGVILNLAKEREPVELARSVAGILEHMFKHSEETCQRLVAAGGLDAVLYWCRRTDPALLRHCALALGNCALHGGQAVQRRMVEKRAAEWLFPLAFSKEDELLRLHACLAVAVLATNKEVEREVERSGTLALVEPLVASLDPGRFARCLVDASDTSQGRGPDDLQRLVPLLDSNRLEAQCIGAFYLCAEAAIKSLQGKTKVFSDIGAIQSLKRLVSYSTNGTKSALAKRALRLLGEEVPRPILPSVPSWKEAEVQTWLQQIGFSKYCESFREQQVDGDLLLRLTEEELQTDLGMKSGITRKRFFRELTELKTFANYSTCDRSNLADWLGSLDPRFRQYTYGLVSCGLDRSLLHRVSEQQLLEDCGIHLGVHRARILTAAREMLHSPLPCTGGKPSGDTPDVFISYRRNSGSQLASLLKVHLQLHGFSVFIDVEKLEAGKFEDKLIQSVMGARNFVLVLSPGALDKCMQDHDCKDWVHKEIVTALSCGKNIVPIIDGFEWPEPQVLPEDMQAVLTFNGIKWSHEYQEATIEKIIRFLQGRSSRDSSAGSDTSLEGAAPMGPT
For assay [14], the target named is Mitogen-activated protein kinase 7 (Homo sapiens) (UniProt Q13164). The assay can be described thus: Gal4-ERK5 driven luciferase induction – cell-based, HTS, primary screen (AID 1508626;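 active means luciferase signal above three times the same-plate solvent-only control wells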;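 further: luciferase driven by Gal4-ERK5 fusion binding five Gal4 sites before minimal TATA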). Particulars: HeLa Gal4-ERK5 transactivation, 18 h, at 5 µM, stronger effect = higher value.
Chain of Mitogen-activated protein kinase 7 (Homo sapiens) (Q13164 whole entry, looked up, the tested form may be a part): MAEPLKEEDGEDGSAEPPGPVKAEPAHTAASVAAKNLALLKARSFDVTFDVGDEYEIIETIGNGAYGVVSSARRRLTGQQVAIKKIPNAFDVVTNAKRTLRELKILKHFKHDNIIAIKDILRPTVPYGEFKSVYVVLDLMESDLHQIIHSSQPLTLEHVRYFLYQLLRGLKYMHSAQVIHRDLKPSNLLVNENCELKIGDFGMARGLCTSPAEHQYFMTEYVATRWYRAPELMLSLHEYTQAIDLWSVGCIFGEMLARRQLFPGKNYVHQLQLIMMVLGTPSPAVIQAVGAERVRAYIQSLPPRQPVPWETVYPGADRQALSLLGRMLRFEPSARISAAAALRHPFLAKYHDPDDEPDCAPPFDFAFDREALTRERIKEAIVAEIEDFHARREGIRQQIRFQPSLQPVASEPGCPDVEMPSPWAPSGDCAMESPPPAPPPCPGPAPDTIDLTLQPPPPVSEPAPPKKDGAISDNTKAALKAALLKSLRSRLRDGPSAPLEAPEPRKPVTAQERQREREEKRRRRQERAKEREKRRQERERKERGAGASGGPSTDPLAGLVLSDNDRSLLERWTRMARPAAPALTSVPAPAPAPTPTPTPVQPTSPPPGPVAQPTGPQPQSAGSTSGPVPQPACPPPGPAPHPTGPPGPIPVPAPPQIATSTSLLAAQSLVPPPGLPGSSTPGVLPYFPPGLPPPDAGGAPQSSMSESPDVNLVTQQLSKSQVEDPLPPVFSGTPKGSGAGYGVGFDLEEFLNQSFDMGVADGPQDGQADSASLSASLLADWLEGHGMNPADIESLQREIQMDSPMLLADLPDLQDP
The test system of the next assay is F380Y. The assay can be described thus: BK channel mutant inhibitors and activators – cell-based, U2OS BacMam, thallium flux, beta subunits, selectivity assay, profiling panel (AID 1259406).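 Further: initial slope of Thallos dye fluorescence rise after thallium is added; log ratio against the mean of 0.3% DMSO vehicle wells on the same plate.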 Particulars: U2OS BacMam BK variants, at 30 µM.
Another assay relates to F380Y/beta1. Described as above. Particulars: U2OS BacMam BK variants, at 30 µM.
A further assay deals with F380Y/beta2Delta. The assay is described as above. Particulars: U2OS BacMam BK variants, at 30 µM.
The subject of a further assay is F380Y/beta4. The description is as above. To be noted: U2OS BacMam BK variants, at 30 µM.
Assay [15] addresses Calcium-activated potassium channel subunit alpha-1 (Homo sapiens) + Leucine-rich repeat-containing protein 26 (Homo sapiens) (UniProt Q12791+Q2I0M4). Described as above. Particulars: U2OS BacMam BK variants, F380Y/Slo1WT/gamma1, at 30 µM.
Where [16] appears, read: measured here: epithelial PC-3E GFP cell survival.
Setting [17] is: measured here: mesenchymal TEM4-18 mCherry cell survival.
Where [18] appears, read: MELAS cybrid survival, CellTiter-Glo 48 h, stronger effect = higher value.
Setting [19] is: Rieske KO mouse fibroblast survival, CellTiter-Glo 72 h.

Several values for one entry are separate records, joined by “and”; a condition that tells them apart may be missing. Equal entries are not always repeated. Activity calls are given as the source filed them.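 How the source made its calls, unless noted: active means thallium flux through the channel raised or lowered by more than 3 SD from vehicle-only wells, actives on both sides; inactive means the rest.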

Chain of Calcium-activated potassium channel subunit alpha-1 (Homo sapiens) + Leucine-rich repeat-containing protein 26 (Homo sapiens) (Q2I0M4 whole entry, looked up, one chain of several): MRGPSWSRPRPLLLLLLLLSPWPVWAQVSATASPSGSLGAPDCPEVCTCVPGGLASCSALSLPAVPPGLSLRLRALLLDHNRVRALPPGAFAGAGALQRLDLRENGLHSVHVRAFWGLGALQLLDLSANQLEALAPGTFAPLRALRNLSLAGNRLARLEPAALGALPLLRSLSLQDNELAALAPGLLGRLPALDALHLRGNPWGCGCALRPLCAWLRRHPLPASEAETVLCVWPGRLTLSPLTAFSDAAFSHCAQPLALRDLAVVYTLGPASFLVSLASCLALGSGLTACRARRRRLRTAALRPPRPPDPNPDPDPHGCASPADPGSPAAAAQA

Consider `CC(CN1c2ccccc2Sc2ccccc21)N(C)C` (centres undefined), for which the nuclear beta-catenin stimulation in assay [1] (at 10 µM) was 0% (inactive); in assay [1] (stimulation, at 2 µM), -0.4%. The insulin secretion stimulation in [2] is 7.9% (inactive). The viability decrease in assay [3] was 28.6% (inactive). In addition, the tube area decrease in assay [4] was 14.2% (inactive). Moreover, in assay [5], the GLP1 secretion stimulation is 5.7% (inactive). Further, the inhibition of viability in assay [6] is 76.9% (active). The viability decrease (inhibition) in assay [7] was 110% (active); in assay [8] it was 28.8% (inactive). In assay [9], the inhibition is 7.15% (inactive). Further, in assay [10], the mean signal is 245 (inactive). The red/green cell ratio (normalised) in assay [11] is 0.9 (inactive). Moreover, the normalised cell number in [11] (setting [16]) turned out to be 1.17; in assay [11] (setting [17]) it was 1.05. The z-score is -0.251 (inactive) and 0.0297 (inactive) and -0.48 (inactive) in [12] (setting [18]); -0.152 and -0.842 and 0.0934 in assay [12] (setting [19]). Further, the remaining NAD in assay [13] is 10 nM (inactive). Also, the luciferase signal in assay [14] was 144 AU (inactive). Further, the log fold change Tl+ flux is 0.2 (active) with F380Y; 0.16 (active) in the assay on F380Y/beta1; 0.393 (active) in the assay with F380Y/beta2Delta; 0.26 (active) in the assay with F380Y/beta4; -0.00524 (inactive) in [15].
Regarding `CN(C)CCOC(C)(c1ccccc1)c1ccccn1` (centres undefined), the nuclear beta-catenin stimulation in assay [1] (at 10 µM) is 1.1% (inactive); in assay [1] (stimulation, at 2 µM) it was -0.9%. The insulin secretion stimulation in [2] was 11.2% (inactive). The viability decrease in assay [3] was 7.4% (inactive). Besides, in assay [4], the tube area decrease is -15.5% (inactive). Also, in assay [5], the GLP1 secretion stimulation was 1% (inactive). Also, in assay [6], the inhibition of viability is 22.7% (inactive). The viability decrease (inhibition) in [7] was 28.1% (inactive); in [8], -4.8% (inactive). In addition, in [9], the inhibition was 1.67% (inactive). The mean signal in [10] was 230 (inactive). Also, in assay [11], the red/green cell ratio (normalised) is 1.11 (inactive). The normalised cell number in assay [11] (setting [16]) was 1.38; in assay [11] (setting [17]), 1.53. Besides, the z-score is 0.438 (inactive) and -0.212 (inactive) and 0.265 (inactive) in [12] (setting [18]); -0.4 and -0.135 and 0.109 in assay [12] (setting [19]). Further, the remaining NAD in assay [13] is 10 nM (inactive). Besides, the luciferase signal in [14] is 124 AU (inactive). Also, the log fold change Tl+ flux in the assay with F380Y is -0.0291 (inactive); in the assay on F380Y/beta1, -0.0273 (inactive); with F380Y/beta2Delta it was -0.0218 (inactive); with F380Y/beta4 it was 0.0181 (inactive); in [15], -0.0144 (inactive).
Take `CCN(CC)CCOC(=O)c1ccc(N)cc1`: the nuclear beta-catenin stimulation in assay [1] (at 10 µM) is 0.6% (inactive); in assay [1] (stimulation, at 2 µM), -0.3%. In addition, the insulin secretion stimulation in assay [2] is 0.1% (inactive). The viability decrease in assay [3] was 2.8% (inactive). Further, the tube area decrease in assay [4] was 7% (inactive). In addition, the GLP1 secretion stimulation in [5] was -0.7% (inactive). In addition, the inhibition of viability in assay [6] was 4.2% (inactive). In addition, the viability decrease (inhibition) was 56.5% (active) in assay [7] and 1.05% (inactive) in [8]. For the same compound, the inhibition in assay [9] is 2.32% (inactive). Moreover, in assay [10], the mean signal is 231 (inactive). Also, the red/green cell ratio (normalised) in assay [11] is 1.08 (inactive). For the same compound, the normalised cell number in [11] (setting [16]) was determined as 0.95; in [11] (setting [17]), 1.03. The z-score is -0.214 (inactive) and -0.849 (inactive) in assay [12] (setting [18]); -0.241 and -0.347 in assay [12] (setting [19]). Besides, the remaining NAD in [13] is 10 nM (inactive). Moreover, the luciferase signal in assay [14] was 92 AU (inactive). Further, the log fold change Tl+ flux is -0.0653 (inactive) with F380Y; -0.0732 (inactive) in the assay with F380Y/beta1; 0.0223 (inactive) in the assay with F380Y/beta2Delta; 0.0148 (inactive) with F380Y/beta4; 0.0123 (inactive) in assay [15].

A word on the inhibition: it is the percentage by which the read-out fell short of the control.
